Assay results published in PubChem BioAssay (NCATS).
A number with no mark means an inactive call. Results filed as inconclusive are left out. Activity calls are given as the source filed them. Unless noted, the call rests on the fitted dose curve; in most records, active means well fitted curve in either direction with a large enough effect (not every such curve was filed as active); inconclusive means small, poorly fitted or top-dose-only effect, or another doubt; inactive means flat fitted curve, though single readings scatter.

Legend:
[1] = target: Lysosomal acid glucosylceramidase (Homo sapiens) (UniProt P04062); experiment: Glucocerebrosidase-p2 (AID 348; in the data active means potency below about 10 µM; further: potency means the concentration at half of the fitted maximal effect); conditions: purified GBA, blue fluorogenic substrate, 40 min
Procedure, shortened: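 Normal human glucocerebrosidase (0.2 nM) with blue fluorogenic substrate (80 uM final) in citrate/phosphate pH 5.9 with 10mM sodium taurocholate, 0.01% tween-20; 40 min RT, NaOH/glycine stop; fluorescence Ex 365/Em 440; AC50 from a titration from 0.6 nM upwards.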

[2] = AP1 Signaling Pathway (AID 357); conditions: ME-180 AP-1-bla reporter, EGF-induced, beta-lactamase ratio, 5 h; at 7.69 µM (top of the series) unless noted; further: on the % scale 0 is the no-effect control and ±100 the full control effect
Procedure, shortened: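 AP-1-bla ME-180 cells with beta-lactamase reporter under AP-1 response element, stimulated with EC50 EGF; compounds titrated, 5 hours at 37 degrees Celsius. CCF4 read at 460/530 nm ratio; positive and negative modulators judged by AC50.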

[3] = NFAT Signaling Pathway (AID 444); conditions: Jurkat NFAT-bla M1, carbachol, beta-lactamase ratio, 5 h; at 7.69 µM (top of the series) unless noted;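 further: carbachol stimulus at about its EC50 of 1 µM final; on the % scale 0 is the no-effect control and ±100 the full control effect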
Procedure, shortened: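 Jurkat cells carrying an NFAT-driven β-lactamase reporter and co-transfected muscarinic M1 receptor were treated with compound plus carbachol (1 uM final, an EC50 level) for 5 h at 37 °C. CCF4 loading followed for 1 h at RT; 460/530 nm ratio gave %activity.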

[4] = Stat Signaling Pathway (AID 446); conditions: ME-180 (cervical carcinoma) SIE beta-lactamase reporter, IL-6 stimulated, 5 h; at 7.69 µM (top of the series) unless noted;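 further: ME-180 cervical cancer cells given 40 pM IL-6 alongside compound; SIE-controlled beta-lactamase reporter measured as 460/530 nm FRET emission ratio; on the % scale 0 is the no-effect control and ±100 the full control effect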
Procedure, shortened: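 Normalization used AC90 stimulation (300 pM IL-6) and AC90 inhibition (125 nM pan-JAK inhibitor at 40 pM IL-6). The underlying signal is SIE-driven beta-lactamase in ME-180 cells after 5 h IL-6 exposure with compound.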

[5] = target: Glucocorticoid receptor (Homo sapiens) (UniProt P04150); experiment: GR-GFP Redistribution (AID 450;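 active means compounds whose dose series gives a full or clear partial fitted curve of increased nuclear translocation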; further: potency means the concentration at half of the fitted maximal effect); conditions: U2OS GR-GFP nuclear translocation, laser cytometry, 2 h
[6] = target: Glucocorticoid receptor (Homo sapiens) (UniProt P04150); experiment: GR-EFC Redistribution (AID 451; calls by dose curve; further: potency means the concentration at half of the fitted maximal effect); conditions: CHO-K1 GR-EFC translocation, beta-gal luminescence, 2 h
Procedure, shortened: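 CHO-K1 cells stably expressing nuclear-localized β-gal enzyme acceptor and GR fused C-terminally to the enzyme donor fragment; ligand-driven nuclear translocation restores β-gal by complementation. Compounds titrated up to 46 uM final, 2 h at 37 °C; luminescence read.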

[7] = target: Mitogen-activated protein kinase 10 (Mus musculus) (UniProt Q61831); experiment: JNK3 AlphaScreen Assay (AID 530); conditions: JNK3 lysate, c-Jun phosphorylation; series mostly up to 57.1 µM;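 further: kinase came from lysate of stimulated human HepG2 cells; signal reports phosphorylation of biotinylated GST-cJun 1-79 at Ser73 with 10 µM ATP; on the % scale 0 is the no-effect control and ±100 the full control effect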
Procedure, shortened: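 Biotinylated GST-cJun(1-79) served as substrate for JNK3 in HepG2 lysates stimulated with IL-1beta and TNF-alpha. ATP was 10 uM final, pH 7.6. Ser73 phosphorylation was quantified by AlphaScreen (680 nm excitation).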

[8] = target: Cytochrome P450 2C19 (Homo sapiens) (UniProt P33261); experiment: qHTS Assay for Inhibitors and Substrates of Cytochrome P450 2C19 (AID 899; active means well fitted curve in the direction sought with a large enough effect; an effect the other way counts as inactive or inconclusive; further: nearly all actives have a fitted effect of over 60% in size; further: potency means the concentration at half of the fitted maximal effect); conditions: recombinant CYP2C19, luciferin-H EGE luminescence; series mostly up to 11.4 µM
Procedure, shortened: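 In 50mM KPO4, the reaction held 5nM enzyme and KM-level (10uM) Luciferin-H EGE; it ran 60 min at 37C after NADPH regeneration and a 10 min compound preincubation. Luminescence values were scaled to 57uM ketoconazole as complete inhibition.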

[9] = target: Cytochrome P450 3A4 (Homo sapiens) (UniProt P08684); experiment: qHTS Assay for Activators of Cytochrome P450 3A4 (AID 885; active means well fitted curve in the direction sought with a large enough effect; an effect the other way counts as inactive or inconclusive; further: nearly all actives have a fitted effect of over 65% in size); conditions: recombinant CYP3A4, Luciferin-PPXE luminescence, 60 min; series mostly up to 57.1 µM
Procedure, shortened: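 Human CYP3A4 dealkylates Luciferin-PPXE to luciferin, which luciferase detection converts to light. Substrate was at its KM (25uM), buffer 200mM KPO4, reaction 60 min at RT.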

[10] = target: 3',5'-cyclic-AMP phosphodiesterase 4B (Homo sapiens) (UniProt Q07343); experiment: qHTS Assay for Inhibitors of PDE-IV (AID 607; active means well fitted activation curve with a large enough effect in the main read-out, with a control signal flat, not every such curve was filed as active; further: % of control where 0% means no effect); conditions: HEK293 ACTOne CNG channel cells, membrane potential fluorescence; series mostly up to 22.9 µM
Procedure, shortened: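 HEK293 ACTOne cells with CNG channel (1000/well), endogenous PDE4; membrane potential dye, compounds up to 22.9 uM final. Fluorescence Ex 535/Em 590; RO 20-1724 (100 uM final) as reference.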

[11] = target: Cytochrome P450 2D6 (Homo sapiens) (UniProt P10635); experiment: qHTS Assay for Inhibitors and Substrates of Cytochrome P450 2D6 (AID 891; active means well fitted curve in the direction sought with a large enough effect; an effect the other way counts as inactive or inconclusive; further: nearly all actives have a fitted effect of over 60% in size; further: potency means the concentration at half of the fitted maximal effect); conditions: recombinant CYP2D6, luciferin-ME EGE luminescence; series mostly up to 11.4 µM
Procedure, shortened: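 Luminescent read-out of luciferin formed by 5 nM human CYP2D6 demethylating 30 uM Luciferin-ME EGE (Km level) over 60 min at room temperature after NADPH regeneration addition. Data normalized to full inhibition by 1.43 uM quinidine.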

Chain of Lysosomal acid glucosylceramidase (Homo sapiens) (P04062 whole entry, looked up): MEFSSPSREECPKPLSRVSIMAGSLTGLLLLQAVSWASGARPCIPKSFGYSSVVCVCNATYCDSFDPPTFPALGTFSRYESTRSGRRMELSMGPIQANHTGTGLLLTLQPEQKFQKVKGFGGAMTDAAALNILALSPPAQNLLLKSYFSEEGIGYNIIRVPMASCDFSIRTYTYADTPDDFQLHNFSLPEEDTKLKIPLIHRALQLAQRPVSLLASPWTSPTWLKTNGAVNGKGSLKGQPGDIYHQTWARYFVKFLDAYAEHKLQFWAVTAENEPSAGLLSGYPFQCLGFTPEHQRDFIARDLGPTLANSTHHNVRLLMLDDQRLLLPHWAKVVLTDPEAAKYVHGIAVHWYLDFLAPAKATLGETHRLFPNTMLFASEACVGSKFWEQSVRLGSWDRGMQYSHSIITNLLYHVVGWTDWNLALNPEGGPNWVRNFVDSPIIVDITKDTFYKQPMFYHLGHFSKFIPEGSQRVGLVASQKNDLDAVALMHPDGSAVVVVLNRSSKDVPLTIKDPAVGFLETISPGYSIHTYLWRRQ
Chain of Glucocorticoid receptor (Homo sapiens) (P04150 whole entry, looked up, the tested form may be a part): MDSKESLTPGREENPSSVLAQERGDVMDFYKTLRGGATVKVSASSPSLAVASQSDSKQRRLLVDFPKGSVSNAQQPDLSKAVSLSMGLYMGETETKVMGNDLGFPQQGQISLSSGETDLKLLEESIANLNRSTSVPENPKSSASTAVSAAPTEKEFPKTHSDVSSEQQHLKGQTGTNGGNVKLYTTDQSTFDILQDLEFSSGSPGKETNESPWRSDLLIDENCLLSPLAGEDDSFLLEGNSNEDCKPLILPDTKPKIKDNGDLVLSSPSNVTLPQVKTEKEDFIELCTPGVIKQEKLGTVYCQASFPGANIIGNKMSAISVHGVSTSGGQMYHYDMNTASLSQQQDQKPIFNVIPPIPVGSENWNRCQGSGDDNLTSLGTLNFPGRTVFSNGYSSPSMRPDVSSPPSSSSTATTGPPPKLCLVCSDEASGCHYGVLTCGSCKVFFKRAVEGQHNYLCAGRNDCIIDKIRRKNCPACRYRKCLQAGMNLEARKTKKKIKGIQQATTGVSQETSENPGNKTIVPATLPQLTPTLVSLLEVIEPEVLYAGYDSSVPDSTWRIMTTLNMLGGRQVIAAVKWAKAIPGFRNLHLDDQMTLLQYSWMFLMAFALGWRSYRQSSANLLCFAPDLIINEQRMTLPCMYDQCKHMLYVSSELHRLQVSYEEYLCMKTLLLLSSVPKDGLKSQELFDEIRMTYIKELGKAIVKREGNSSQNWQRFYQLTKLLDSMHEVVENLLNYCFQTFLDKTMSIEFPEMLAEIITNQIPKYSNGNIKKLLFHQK
Chain of Cytochrome P450 2C19 (Homo sapiens) (P33261 whole entry, looked up): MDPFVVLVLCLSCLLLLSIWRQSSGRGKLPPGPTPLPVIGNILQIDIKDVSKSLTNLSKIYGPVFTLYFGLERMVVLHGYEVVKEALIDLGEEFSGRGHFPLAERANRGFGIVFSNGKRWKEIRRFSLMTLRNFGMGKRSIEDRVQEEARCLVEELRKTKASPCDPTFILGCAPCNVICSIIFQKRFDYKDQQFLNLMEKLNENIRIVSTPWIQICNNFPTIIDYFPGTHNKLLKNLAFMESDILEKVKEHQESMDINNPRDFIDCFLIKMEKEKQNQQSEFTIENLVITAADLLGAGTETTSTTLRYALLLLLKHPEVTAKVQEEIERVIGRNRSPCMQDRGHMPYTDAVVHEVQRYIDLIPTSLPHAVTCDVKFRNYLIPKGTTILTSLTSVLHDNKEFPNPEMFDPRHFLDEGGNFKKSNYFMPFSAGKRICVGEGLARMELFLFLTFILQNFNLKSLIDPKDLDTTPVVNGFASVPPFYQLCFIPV
Chain of 3',5'-cyclic-AMP phosphodiesterase 4B (Homo sapiens) (Q07343 whole entry, looked up): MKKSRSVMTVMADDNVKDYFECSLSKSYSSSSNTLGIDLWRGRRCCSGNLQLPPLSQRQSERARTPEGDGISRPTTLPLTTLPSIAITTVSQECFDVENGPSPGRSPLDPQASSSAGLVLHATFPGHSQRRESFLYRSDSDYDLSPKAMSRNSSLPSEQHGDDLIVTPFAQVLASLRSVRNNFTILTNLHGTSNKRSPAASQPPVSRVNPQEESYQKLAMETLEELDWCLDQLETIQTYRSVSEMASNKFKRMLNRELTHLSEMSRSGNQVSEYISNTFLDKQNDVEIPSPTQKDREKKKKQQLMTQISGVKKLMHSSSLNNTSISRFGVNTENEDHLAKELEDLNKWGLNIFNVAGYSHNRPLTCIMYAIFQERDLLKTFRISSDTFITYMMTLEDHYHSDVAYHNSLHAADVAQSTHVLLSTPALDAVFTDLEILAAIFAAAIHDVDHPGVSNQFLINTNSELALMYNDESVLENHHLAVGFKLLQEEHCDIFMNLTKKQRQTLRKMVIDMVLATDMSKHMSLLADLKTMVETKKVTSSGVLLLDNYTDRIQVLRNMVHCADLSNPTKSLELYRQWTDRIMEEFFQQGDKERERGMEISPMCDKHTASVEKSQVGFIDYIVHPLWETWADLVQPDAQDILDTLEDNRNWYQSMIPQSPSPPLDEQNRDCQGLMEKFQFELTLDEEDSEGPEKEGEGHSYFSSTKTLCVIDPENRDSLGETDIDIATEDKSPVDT
Chain of Cytochrome P450 3A4 (Homo sapiens) (P08684 whole entry, looked up): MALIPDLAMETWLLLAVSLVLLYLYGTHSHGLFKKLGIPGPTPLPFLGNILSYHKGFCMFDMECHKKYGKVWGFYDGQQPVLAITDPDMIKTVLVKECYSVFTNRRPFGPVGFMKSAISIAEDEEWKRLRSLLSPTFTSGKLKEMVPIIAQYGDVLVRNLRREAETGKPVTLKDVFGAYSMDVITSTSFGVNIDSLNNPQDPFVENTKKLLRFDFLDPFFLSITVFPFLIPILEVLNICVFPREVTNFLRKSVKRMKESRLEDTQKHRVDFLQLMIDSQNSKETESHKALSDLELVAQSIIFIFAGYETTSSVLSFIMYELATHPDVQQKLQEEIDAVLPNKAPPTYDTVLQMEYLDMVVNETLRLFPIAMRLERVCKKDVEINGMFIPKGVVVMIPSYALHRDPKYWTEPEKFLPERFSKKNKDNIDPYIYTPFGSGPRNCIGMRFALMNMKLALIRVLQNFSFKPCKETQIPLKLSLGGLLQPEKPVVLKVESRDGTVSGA
Chain of Cytochrome P450 2D6 (Homo sapiens) (P10635 whole entry, looked up): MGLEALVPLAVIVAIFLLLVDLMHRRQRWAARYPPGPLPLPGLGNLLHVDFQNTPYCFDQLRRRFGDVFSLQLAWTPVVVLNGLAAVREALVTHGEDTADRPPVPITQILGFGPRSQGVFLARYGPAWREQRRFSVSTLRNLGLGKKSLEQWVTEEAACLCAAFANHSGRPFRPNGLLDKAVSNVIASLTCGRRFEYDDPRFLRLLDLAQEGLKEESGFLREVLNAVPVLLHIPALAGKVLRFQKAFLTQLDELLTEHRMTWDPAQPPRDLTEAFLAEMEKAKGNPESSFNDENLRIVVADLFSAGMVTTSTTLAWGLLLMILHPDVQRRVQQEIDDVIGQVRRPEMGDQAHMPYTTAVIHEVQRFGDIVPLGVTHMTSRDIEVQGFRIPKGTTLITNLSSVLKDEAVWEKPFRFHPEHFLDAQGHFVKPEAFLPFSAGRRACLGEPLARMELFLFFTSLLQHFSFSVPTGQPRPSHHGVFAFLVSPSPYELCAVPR

Compound | Potency [1] | activity change, negative = inhibition [2] | activity change, negative = inhibition [3] | activity, negative = inhibition [4] | Potency [5] | Potency [6] | activity change, negative = inhibition [7] | Potency [8] | activity change, positive = activation [9] | outcome [10] | Potency [11]
CC(C)CNCCc1ccccn1 | > 11.4 µM | 11.4% | 10.3% | 0.662% | > 46 µM | > 9.22 µM | 2.37% [at 11.4 µM] | inactive | – | – | –
CC[C@@](O)(C(=O)O)c1cc2n(c(=O)c1CO)Cc1cc3ccccc3nc1-2 | > 11.4 µM | 0.967% | -9.59% | -0.155% | > 46 µM | > 9.22 µM | 3.55% [at 11.4 µM] | – | -36.6% [at 11.4 µM] | – | –
O=S(=O)(Nc1nccs1)c1ccc([As](=O)(O)O)cc1 | > 11.4 µM | 4.77% | 8.49% | 10.3% | > 46 µM | > 9.22 µM | 2.72% [at 11.4 µM] | – | – | inactive | –
Nc1c(C(=O)Nc2ccc([As](=O)(O)O)cc2)cnc2nnnn12 | > 11.4 µM | 2.63% | 25.5% | -0.343% | > 46 µM | > 9.22 µM | 0.733% [at 11.4 µM] | – | – | inactive | –
C(=NCCN1CCOCC1)=NC1CCCCC1 | > 11.4 µM | -1.14% | 12.1% | 19.2% | > 46 µM | – | 3.92% [at 11.4 µM] | – | – | inactive | –
S=P(C1CCCCC1)(C1CCCCC1)[C@H](c1cccnc1)N1CCCC1 | > 11.4 µM | 10.9% | 5.74% | -1.57% | > 46 µM | > 9.22 µM | 0.158% [at 11.4 µM] | 1.26 µM (active) | -61.4% [at 11.4 µM] | inactive | –
CCNC(C)(C)[C@@H](SS)c1ccc(Br)cc1 | > 11.4 µM | 5.96% | 11.8% | -1.19% | > 46 µM | > 9.22 µM | -0.59% [at 11.4 µM] | – | -31.2% [at 11.4 µM] | – | 2 µM (active)
Cc1ccc(S(=O)ON2CCC(C(=O)O)(c3ccccc3)CC2)cc1 (centres undefined) | > 11.4 µM | -1.29% | 5.73% | 8.69% | > 46 µM | > 9.22 µM | 5.44% [at 11.4 µM] | inactive | – | inactive | –
C[C@@]12Cc3cnc(-c4ccccc4)nc3C[C@@H]1CC[C@@H]1[C@H]3CC[C@@](C)(O)[C@]3(C)CC[C@@H]12 | > 11.4 µM | 5.09% | -13.1% | 1.77% | > 46 µM | > 9.22 µM | 3.79% [at 11.4 µM] | – | – | inactive | –
CSc1ccc2c(c1)c(CCN)c(C)n2Cc1ccccc1Cl | > 11.4 µM | 16.6% | 17.6% | -2.31% | > 46 µM | > 9.22 µM | -5.61% [at 11.4 µM] | – | – | inactive | –
O=C(O)C[C@H]1OCC=C2CN3CC[C@@]45C6=CC(=O)C(=O)C([N+](=O)[O-])=C6N[C@H]4[C@H]1[C@H]2C[C@@H]35 | > 11.4 µM | 4.93% | 2.25% | 2.08% | > 46 µM | > 9.22 µM | -0.499% [at 11.4 µM] | – | – | inactive | –
c1nc(N2CC2)c2cnn([C@@H]3CCCCO3)c2n1 | > 11.4 µM | 5.4% | 7.32% | -5.16% | > 46 µM | > 9.22 µM | 0.68% [at 11.4 µM] | – | – | inactive | –
C[C@]12CN(CC[N+](C)(C)C)C[C@]1(C)[C@@H]1CC[C@@H]2O1 | 6.39 µM (active) | 12.6% | 10.2% | -6.86% | > 46 µM | > 9.22 µM | -2.5% [at 11.4 µM] | – | – | – | –
c1cc(CCN2CCCCC2)ccn1 | > 11.4 µM | 1.53% | 7.13% | 6.27% | > 46 µM | > 9.22 µM | 1.02% [at 11.4 µM] | – | -36% [at 11.4 µM] | inactive | –
O=C(O)CNC(=O)c1ccc([As](=O)(O)O)cc1 | > 11.4 µM | 9.68% | 7.56% | 12.9% | > 46 µM | > 9.22 µM | 36.2% [at 11.4 µM] | – | – | inactive | –
CCOC(=O)c1ccc2[nH]c(-c3ccc(S(=O)(=O)F)cc3)cc(=O)c2c1 | > 11.4 µM | -7.65% | 25.8% | -0.749% | > 46 µM | > 9.22 µM | 3.3% [at 11.4 µM] | – | – | inactive | –
CCN=C=NCCCN(C)C | > 11.4 µM | 5.33% | 4.76% | 2.84% | > 46 µM | > 9.22 µM | -0.714% [at 11.4 µM] | – | – | inactive | inactive
N[C@@H](Cc1c[nH]c2cc([N+](=O)[O-])ccc12)C(=O)O | > 11.4 µM | -8.44% | 5.87% | 10.4% | > 46 µM | > 9.22 µM | 4.66% [at 11.4 µM] | – | – | inactive | –
NC1(P(=O)(O)O)CCCCC1 | > 11.4 µM | 11.8% | -8.61% | 4.3% | > 46 µM | > 9.22 µM | 5.68% [at 11.4 µM] | – | – | inactive | –
CN(C)[C@@H]1C(=O)C(C(N)=O)=C(O)[C@]2(O)C(=O)C3=C(O)c4c(O)cccc4[C@](C)(O)[C@H]3C[C@@H]12 | > 11.4 µM | -8.78% | 15.2% | -10.5% | > 46 µM | > 9.22 µM | -5.55% [at 11.4 µM] | – | – | inactive | –
N#CS.N=C=S.N=C=S.[Cu].[NH2-].[NH2-].[NH2-].[NH2-].c1ccc2ncccc2c1 | > 11.4 µM | -1.15% | 0.5% | -4.61% | > 46 µM | – | 0.42% [at 11.4 µM] | – | – | – | –
NNc1nncn1N | > 11.4 µM | 17.5% | 5.16% | 18.4% | > 46 µM | > 9.22 µM | 3.94% [at 11.4 µM] | – | – | inactive | –
CN(C)CCCNc1c2c(nc3ccc(Cl)cc13)CCCC2 | > 11.4 µM | -1.02% | -26.1% | 10% | > 46 µM | > 9.22 µM | 3.7% [at 11.4 µM] | – | – | inactive | –
CC(C)(C)c1cc(C#N)cc(Br)c1OP(=O)(Oc1c(Br)cc(C#N)cc1C(C)(C)C)c1ccccc1 | > 11.4 µM | 7.55% | -6.35% | 16.6% | > 46 µM | > 9.22 µM | -1.35% [at 11.4 µM] | – | – | inactive | –
O=C(O)c1cccc([As]=[As]c2cccc(C(=O)O)c2)c1 (centres undefined) | > 11.4 µM | -0.316% | -6.47% | 2.08% | > 46 µM | > 9.22 µM | -0.547% [at 11.4 µM] | – | – | inactive | –
O=C(O)[C@H](Cc1cnc[nH]1)N1C(=O)c2ccccc2C1=O | > 11.4 µM | -8.47% | 7.47% | 4.43% | > 46 µM | > 9.22 µM | 41.7% [at 11.4 µM] | – | – | inactive | –
O=S(=O)(NCCO)c1cc[c]([Sb](=[O])([OH])[OH])cc1 | > 11.4 µM | -1.39% | 16.2% | 6.67% | > 46 µM | > 9.22 µM | 1.82% [at 11.4 µM] | – | – | inactive | –
O=C(O)C(Oc1nc(=S)[nH]c(=S)[nH]1)(c1ccc(Cl)cc1)c1ccc(Cl)cc1 | > 11.4 µM | 17% | 0.65% | 3.94% | > 46 µM | > 9.22 µM | 5.45% [at 11.4 µM] | – | – | inactive | –
C[C@@]12CC[C@H]3[C@@H](CC[C@H]4C[C@@H](O)CC[C@]43C)[C@H]1CC[C@@H]2C(=O)C[C@H](O)C(F)(F)F | > 11.4 µM | 5.97% | 5.84% | -6.11% | > 46 µM | > 9.22 µM | -0.552% [at 11.4 µM] | – | – | inactive | –
